# Source: PubChem (National Center for Advancing Translational Sciences (NCATS))
# KDM5B inh: inhibitors of human KDM5B histone demethylase | AID 1347165 | 220,000 tested, 2.6% active | KDM5B demethylase, FDH-coupled NADH fluorescence (FDH is formaldehyde dehydrogenase) | Potency, µM (top dose mostly 57.7 µM), usual class: inhibitors; further: potency means the concentration at half of the fitted maximal effect; 0% is about no effect; nearly all actives have a fitted effect of over 70% in size
#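 Compound dilutions met 200 nM (final) KDM5BΔAP for 10 min at room temperature before substrate addition. The substrate mix held 12.5 µM H3K4me3 with cofactors 25 µM α-ketoglutarate and 50 µM Fe²⁺. NADH signal gain over 30 min defined activity.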
# IP6K1 inhibitor: IP6K1 kinase inhibition. Q92551. 140,000 tested, 0.81% active. AID 1645851. activity change, % (series mostly up to about 58 µM). IP6K1 kinase, ADP-Glo luminescence, 2 h; stronger effect = lower value; in the data active means activity change below about -25%; further: on the % scale 0 is the no-effect control and ±100 the full control effect
#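 ADP-Glo luminescence measures ADP made by human IP6K1 during a 2 h RT reaction with ATP/IP6 (mix at 1.3 mM/130 uM); top library doses 57.5 and 19.1 uM final.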
# SNCA expr inh: inhibitors of alpha-synuclein (SNCA) gene expression; HEK-293 SNCA-luciferase knock-in, luminescence, 24 h; Potency, µM (titrated, usually from 57.2 µM), inactives show at the top dose activity change, negative = inhibition, hits mostly inhibitors; 140,000 tested, 0.17% active; AID 1671194;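 further: potency means the concentration at half of the fitted maximal effect; plate controls were DMSO cells for no effect and cell-free wells for full effect; nearly all actives have a fitted effect of over 45% in size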
# HEK293 viab: cell viability loss counter-screen | Potency, µM (series often up to 57.1 µM), without a hit: at the top dose activity change, negative = cytotoxicity, usual class: cytotoxic | AID 1671193 | HEK-293-SNCA-luc viability, GF-AFC fluorescence, 24 h | 150,000 tested, 0.12% active;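 further: potency means the concentration at half of the fitted maximal effect; 0% = DMSO-treated cells and -100% = medium-only wells without cells; nearly all actives have a fitted effect of over 30% in size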
#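 Cytotoxicity counterscreen: after 24 h compound treatment of genome-edited SNCA-luciferase HEK-293 cells, live-cell protease substrate GF-AFC read by fluorescence after 30 min; activity scaled between DMSO (0%) and medium-only (-100%), curves Hill-fitted.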
# Numbers without * were called inactive; i = inactive; u = inconclusive; x = no result given; [ ] = dose if it differs, or a comment. An excerpt weighted towards active compounds, which were near 3% of everything screened. Unless noted, the call rests on the fitted dose curve; in most records, active means well fitted curve in the direction sought with a large enough effect; inconclusive means small, poorly fitted or top-dose-only effect, or another doubt; inactive means no such curve, though single readings can be large; an effect the other way counts as inactive or inconclusive.
SMILES,KDM5B inh,IP6K1 inhibitor,SNCA expr inh,HEK293 viab
O=C(NCCCO)c1ccc2c(c1)C1(CCN(CC3CC3)C1)CN2Cc1ccccc1 (stereo not drawn),35.5µM*,-6.1,-2.7%[87.6 µM],3.7%[87.6 µM]
COc1ccc(S(=O)(=O)Oc2ccc3cc(-c4ccc(OC)c(OC)c4)c(=O)oc3c2)cc1,i,x,x,x
O=C(Nc1ccc(-c2nnc3n2CCCC3)cc1)C1CCC1,i,-1.4,33.1%,0.6%
O=C(NCc1ccc(F)cc1)c1nc(-c2cccc(C(F)(F)F)c2)c2cnccn12,28.2µM*,0.0,33.4%,4.7%
COc1ccc(CCC(=O)N[C@@H]2CN(c3ncccn3)C[C@H]2CO)cc1,22.4µM*,12.9,-6.1%,1.7%
CC1(COc2cccnc2)COc2ccc(C(=O)Nc3cccc(Cl)c3)cc2N1 (stereo not drawn),14.1µM*,-2.2,u,u
O=C(NC1CCCC1)c1ccc(-c2ccc(N3CCSCC3)nc2)cc1,28.2µM*,-0.8,31.6%,-5.9%
CC(C)c1ncc(-c2cc(C(=O)N(C)C(C)C)c3ccc(F)cc3n2)cn1,i,8.5,-11.6%,2.8%
COc1ccc(CC(=O)Nc2ccc3ncnc(N4CCCC4)c3c2)c(Cl)c1,u,2.3,8.1%,-6.6%
CC(C)(C)c1ccc(C(=O)COC(=O)c2ccc3ccccc3n2)cc1,i,x,x,x
CN(C)C[C@@H]1CN(c2ncccn2)C[C@H]1NC(=O)c1ccncc1,25.1µM*,21.4,5.4%,1.0%
CC1=C[C@@H](CNC(=O)C2CCCCC2)[C@H](C(C)C)C[C@H]1CC(=O)N1CCN(c2ccccn2)CC1,35.5µM*,16.1,u,28.2µM*
Cc1cc(C)cc(NC(=O)c2cc3n(n2)CC(c2ccc(Cl)cc2)OC3)c1 (stereo not drawn),25.1µM*,-8.8,u,-22.4%
CN(C)c1ccc(CN2C[C@@H](CN3CCCCC3)[C@@H](CO)C2)cn1,28.2µM*,0.0,14.9%,-4.4%
CC(NC(=O)CCSc1nc(Cl)nc2nc[nH]c12)c1ccccc1 (stereo not drawn),i,x,x,x
O=C1CN(Cc2ccc(-c3cccs3)cc2)CCN1c1ccc(Cl)nn1,79.4µM*,13.4,u,-9.5%
O=C(CCC[C@H]1NC[C@@H]2CC1CN(Cc1ccccc1)C2)N1CCCCC1,i,3.7,-18.2%,2.9%
COc1ccc(OC)c(N2C(=O)CCC2(C)C(=O)NC2CCCC2)c1 (stereo not drawn),i,x,x,x
Fc1ccc2cnc(N3CCC(N[C@H]4C[C@@H]5OCC[C@H]45)CC3)nc2c1,25.1µM*,44.2,98.7%,-0.8%
COc1ccc(CN2CCOc3nc(-c4ccc(F)cc4F)ncc3C2=O)cc1,i,5.4,39.2%[87.6 µM],-6.6%[87.6 µM]
CN(CC#N)C(=O)c1cc(-c2cccc(C(F)(F)F)c2)nc2c1cnn2C,x,7.5,x,x
O=C(CC1CC1)N1CCC(Oc2cnc3c(ccn3-c3cncnc3)c2)CC1,i,5.9,-10.9%[87.6 µM],3.9%[87.6 µM]
CSc1ccc(-c2nc(CN3CCN(C(C)=O)CC3)c(C)o2)cc1,20µM*,43.5,31.7%,-10.6%
C#CCNC(=O)[C@@H]1Cc2cn(Cc3c(C)noc3C)c3cccc(c23)[C@H](CC(C)C)N1,u,21.7,-3.0%[87.6 µM],-24.5%[87.6 µM]
Cc1nc2ccc(C(=O)OCC(=O)NC(=O)NC3CC3)cc2nc1C,i,x,x,x
SMILES,KDM5B inh,IP6K1 inhibitor,SNCA expr inh,HEK293 viab
CC(=O)NCC(=O)N1C2CCC1c1cc(Nc3ncc(C(F)(F)F)c(NC4CCC4)n3)ccc12 (stereo not drawn),x,-18.2,x,u
Cc1cc(C)cc(C(=O)NCc2nnc3cc(-c4nc(C5CC5)no4)ccn23)c1,i,14.2,-13.6%,-3.1%
COc1ccc(C(=O)NCCc2c[nH]c3ccccc23)c(F)c1,i,x,x,x
CN(C)C[C@@H]1CN(c2ncccn2)C[C@H]1NS(=O)(=O)c1cccnc1,25.1µM*,2.4,6.0%,-7.8%
COc1ccc2c(=O)c(Oc3ccccc3Br)c(C)oc2c1,i,x,x,x
O=C(Nc1cccc(Cl)c1)c1cc2n(n1)CC(c1ccc3c(c1)OCO3)OC2 (stereo not drawn),25.1µM*,-6.4,-23.3%,-4.2%
COc1cccc(C(=O)N(Cc2cccc(F)c2)C2CCS(=O)(=O)C2)c1 (stereo not drawn),i,12.4,-6.1%,-17.9%
COc1ccc([C@H]2CN(C(=O)c3nc(N)nc4c3CCCC4)C[C@@H]2N)cc1,22.4µM*,8.7,u,3.2%
CC(=O)Nc1cccc(-c2cc3c(ccn3Cc3ccncc3)c(N3CCOCC3)n2)c1,28.2µM*,-1.5,6.3%[87.6 µM],9.2%[87.6 µM]
O=C(C1CC(=O)N(c2n[nH]c3cccc(F)c23)C1)N1CCN(c2ccc(Cl)cc2)CC1 (stereo not drawn),22.4µM*,-8.2,-23.6%,-10.2%
O=C(Cc1ccccc1)N1CCC2(CC1)CN(c1ncccn1)CC2CO (stereo not drawn),22.4µM*,19.3,u,-6.7%
O=C(Cc1cccc(F)c1)NCC1COc2ncncc2C(=O)N1Cc1ccccc1 (stereo not drawn),28.2µM*,-0.1,3.4%[87.6 µM],1.4%[87.6 µM]
CCOc1ccccc1NC(=O)C(C)Nc1ccc2c(c1)CCN2C(C)=O (stereo not drawn),i,x,x,x
COCc1nc2nc(-c3ccccc3)c(-c3ccc(N4CCN(C)CC4)nc3)cc2n1C,35.5µM*,2.9,-5.8%[87.6 µM],0.7%[87.6 µM]
COc1cc(-c2ccnc3nc(Cc4cc(F)cc(F)c4)nn23)cc(OC)c1OC,15.8µM*,-2.5,17.9%,-5.7%
O=C(NCCCn1cccn1)c1cccnc1N1CC2CC(C1)[C@H]1CCCC(=O)N1C2 (stereo partly drawn),28.2µM*,-2.4,-29.0%,-6.2%
O=C(Nc1ccc(Cl)cc1)c1ccc(Cn2ccn3nc4c(c3c2=O)CCCC4)cc1,i,18.0,38.2%,-13.6%
O=C(Nc1ccccc1)N1CCc2c(c3ccccc3n2CC2CC2)C1,31.6µM*,-1.9,14.0%,-17.2%
c1ccc(Nc2cc3c(cn2)NCCN(Cc2ccsc2)C3)cc1,35.5µM*,-16.6,0.1%[87.6 µM],-14.5%[87.6 µM]
C/C(=N/Nc1ccc(S(N)(=O)=O)cc1[N+](=O)[O-])c1ccc2c(c1)Nc1ccccc1S2,i,x,x,x
CN(C)Cc1ccc(-c2cc3c(ccn3Cc3cccnc3)c(C3=CCOCC3)n2)cc1,35.5µM*,30.8,-12.7%[87.6 µM],-23.9%[87.6 µM]
CCOC(=O)[C@@H]1CN(C(=O)NC2CCCC2)[C@H]2c3ccccc3O[C@@H]12,x,14.5,x,x
O=C(N[C@@H]1CN(c2ncccn2)C[C@H]1CO)c1cccc(Cl)c1,u,6.4,19.0%,u
CCc1ccc(NC(=O)c2cc(-c3ccc[nH]3)n[nH]2)cc1,i,-3.1,6.2%,-0.6%
CC1CCCN(C(C)C(=O)N(C)CC(=O)Nc2ccccc2C(F)(F)F)C1 (stereo not drawn),i,x,x,x
